Laboratory results from the supplement of paper PMC6555819.

What was measured:
Assay in all cases: PBM binding z-score (relative to random genomic background probes); higher = stronger binding; sequences stand for … in GC…GCGATTGACAGCGTAGAATGAAGG
[1] = test system: RARb homodimer (NR concentration 270 nM)
Summary of the method: (§1)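 Ligand-free nuclear receptor dimers were bound for 1 h to custom Agilent 4×180K protein-binding microarrays. Detection used antibodies against each partner (one per run). Binding z-scores rest on regression-normalized fluorescence, with random background probes as the reference.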

[2] = test system: RARg:RXRa (NR concentration 270 nM, RXRa partner concentration 90 nM)
Summary of the method: as §1

[3] = test system: RARg homodimer (NR concentration 270 nM)
Summary of the method: as §1

[4] = test system: RXRa DBDmut IVT, anti-RXR (DBD mutation: RXRa K156A/R161A, NR concentration 90 nM)
Summary of the method: as §1

[5] = test system: RXRa homodimer (NR concentration 180 nM)
Summary of the method: as §1

[6] = test system: THRa:RXRa (NR concentration 90 nM, RXRa partner concentration 90 nM)
Summary of the method: as §1

[7] = test system: THRa homodimer (NR concentration 90 nM)
Summary of the method: as §1

[8] = test system: VDR homodimer (NR concentration 270 nM)
Summary of the method: as §1

Row | Sequence | PBM binding z-score [1] | PBM binding z-score [2] | PBM binding z-score [3] | PBM binding z-score [4] | PBM binding z-score [5] | PBM binding z-score [6] | PBM binding z-score [7] | PBM binding z-score [8]
1 | ATCTCTAGGTAAAGTTCAGTGAAAGATCGATAGA | 2.65 | 2.18 | 2.77 | 1.72 | 1.42 | 1.24 | 0.317 | 2.53
2 | AATACCGGGTCATCGTAGGCCAGAGTACGCACAG | 3.19 | 4.84 | 4.28 | 2.45 | 5.06 | 4.59 | 1.69 | 3.06
3 | CCTCCTGGGCCAAAGGTCATTGATTCCAATGCTC | 4.24 | 5.81 | 4.61 | 0.646 | 6.35 | 3.17 | 0.804 | 2.32
4 | AGAATGAGGTTACCAAAGATCAGGGACACGCTTG | 1.72 | 2.29 | 1.89 | 1.2 | 2.64 | 3.33 | 2.17 | 0.768
5 | CGAACTAGGTCAAGGAAAGTGAATCTCCGCACGC | 2.71 | 3.5 | 3.7 | 1.16 | 2.43 | 2.42 | 0.746 | 0.143
6 | TCTAGTTGGTCAACGGTCACACACTCGAAATGCG | 2.49 | 1.51 | 2.16 | 1.24 | 1.23 | 0.548 | 0.185 | 0.188
7 | TTACCAAAGTGAAGGTCGTTGATCCCTCTGTAGA | 0.733 | 0.112 | -0.254 | 0.0594 | 0.926 | 0.74 | -0.495 | 0.739
8 | AATAGAGGGTCATCGTAGGCCAGAGTACGCACAG | 3.48 | 5.35 | 5.12 | 2.46 | 5.77 | 4.26 | 0.0486 | 2.55
9 | TAGCCTAGGTCATTGGGTCAGTATAGTACGCATC | 4.17 | 5.16 | 5.23 | 1.87 | 3.63 | 3.25 | 1.84 | 2.21
10 | CCTACTAGGCCAAAGGTCATTGATTCCAATGCTC | 4.84 | 6.22 | 5.49 | 2.06 | 6.88 | 3.67 | 1.45 | 2.65
11 | TCTTGTAGATCAATAGAGGTTAACAAAGTGCGCT | 1.38 | 1.11 | 0.826 | 0.564 | 1.68 | 2.62 | -0.415 | 0.462
12 | CGTCCAAGGTCAGAGAAGTCAGTGAATGCCGAGT | 3.51 | 4.3 | 5.16 | 2.35 | 3.37 | 3.32 | 1.53 | 1.64
13 | TCTTCTAGGTCAACGATGGTCAGCTAATCTGCTA | 3.76 | 4.37 | 5.58 | 1.9 | 3.09 | 3.55 | 2.17 | 0.674
14 | TCTTGTTGGTCACGGAGGTCACACACGACGGGTA | 4.67 | 5.21 | 5.01 | 1.25 | 5.34 | 3.66 | 3.03 | 3.59
15 | CGTCCAATGTCAGAGAGGTCAGTGAATGCCGAGT | 4.14 | 3.35 | 3.8 | 1.27 | 2.57 | 2.75 | 1.37 | 2.91
16 | AGAACGAGGGCACGCTGAGTTGAAAGCAGAGTAG | 1.16 | 2.34 | 2.15 | 2 | 1.46 | 2.13 | -0.233 | 0.663
17 | CAGCCTAGGTCGGGGCCAGTATAGGAGGAACGTT | 0.941 | 0.359 | 0.842 | -0.52 | -0.0745 | 0.171 | -0.524 | -0.348
18 | CCTTACGGGTCACTCCAGGTTATAGCGTCGGAGT | 2.85 | 4.55 | 4.23 | 1.41 | 4.06 | 5.06 | 0.469 | 1.5
19 | AGTCAAAGTTCAGGACGAGGCAACGTAAAGCACG | 2.9 | 3.86 | 4.55 | 3.06 | 2.86 | 2.76 | 0.753 | 1.61
20 | ATCGAAAGGTCGAAGATGAGTATACCCACCCGAA | 2.11 | 3.48 | 3.4 | 1.35 | 3.68 | 1.56 | -0.0753 | 0.844
21 | CCTTACGGGTCACGAGGTTATAGAACGACGAGCG | 4.13 | 6.4 | 5.59 | 1.18 | 7.41 | 3.8 | 1.14 | 2.22
22 | ATATGTACGTTAGCTGGGGTCATTCAGACTAGGC | 3.2 | 3.67 | 2.5 | 2.23 | 5.37 | 4.01 | 3.2 | 5.16
23 | CCTACTGGGCCAATGGTCATTGATTCCAATGCTC | 0.0691 | -0.0352 | 0.182 | -0.608 | -0.164 | -0.527 | -0.561 | -0.711
24 | GCTCGGAGGGCAAGGTCAGAGCTTTGTCCGTAGA | 3.27 | 3.7 | 3.86 | 0.857 | 2.93 | 2.76 | 0.825 | 0.967
25 | AGAAAGAGGTTAAGATCAGGGAAACAGAATACAT | 1.42 | 2.54 | 1.86 | 0.244 | 2.82 | 2.02 | 0.45 | 0.57
26 | CTCGAAAGGTCGTGCCCAGGTGAGTATACCAAAC | 2.89 | 5.31 | 3.78 | 1.72 | 5.09 | 3.87 | 0.947 | 1.31

Row | Sequence | PBM binding z-score [1] | PBM binding z-score [2] | PBM binding z-score [3] | PBM binding z-score [4] | PBM binding z-score [5] | PBM binding z-score [6] | PBM binding z-score [7] | PBM binding z-score [8]
27 | CAAACTAGGTCACCGGAAGGTCGAAGTCCGCATG | 4.74 | 6.69 | 6 | 1.66 | 4.65 | 4.04 | 2.22 | 1.97
28 | GGAACGAGGGCAAAGTTGATAGGATCTGTCGACG | 1.32 | 2.19 | 1.89 | 2.92 | 2.12 | 1.36 | -0.0299 | 1.34
29 | CGTATTAGTTGACCATAAGGGCAACCGAAGCTCG | 2.04 | 1.2 | 0.883 | 0.244 | 0.743 | 1.83 | 1.15 | 0.668
30 | CAAACTAGGTCACGAAGGGTCAAAGTCGAATGAC | 5.36 | 7.01 | 7.66 | 2.33 | 7.15 | 4.95 | 2 | 3.79
31 | CAAACTAGGTCACCGGAAGGTCAAAGTACGCATG | 5.73 | 8.48 | 7.65 | 2.43 | 6.46 | 4.8 | 3.25 | 3.52
32 | CTCGAAAGGTCGTGCTCAGGTGAGTCTACCAAAC | 2.6 | 5.27 | 3.98 | 2.42 | 4.89 | 4.01 | 0.948 | 1.03
33 | TCGTATAGGTAAACAGGTGAAAGTCCGTAAGTTA | 1.14 | 0.368 | 0.358 | 1.41 | 0.637 | 0.794 | 0.786 | 0.302
34 | ATCTCTAGGTAAGACTCAGTTCAGCGAAGAACGC | 0.706 | 0.274 | 0.294 | 0.439 | 0.4 | 0.927 | 0.802 | 1.48
35 | CCTACTGGGCCACGAAAGGTCAATGATTCAGTGA | 4.81 | 4.94 | 4.64 | 0.165 | 4.81 | 3.66 | 0.66 | 0.883
36 | ATACCAAGGTGATTGTGAGGTCGTTGATACTAAC | 2.03 | 2.19 | 1.08 | 1.27 | 1.59 | 3.66 | 2.94 | 3.33
37 | CCTACTGGGCCATTCAGAGGTCATGGATCATATG | 4.22 | 4.63 | 3.45 | 0.21 | 4.21 | 3.64 | 1.55 | 2.09
38 | TCATATAGGTAAGCAGGTGAAAGTCCGTAAGTTA | 0.479 | 0.2 | -0.071 | 0.903 | 0.347 | 0.462 | 0.196 | -0.0581
39 | AATTACGGGTCAACGAGGTTATAGCACGCGTATA | 3.63 | 5.71 | 4.88 | 2.47 | 6.2 | 4.18 | 1.16 | 4.13
40 | GCAGACACGTGAAACGCAGGTAACTCAGGGTGGC | -0.78 | -0.43 | -0.333 | -0.425 | -0.324 | 0.299 | -0.673 | -0.988
41 | GCTAGCAGGCCATTTGGGTCACTCAATGACGGGC | 2 | 1.11 | 1.55 | 0.0537 | 0.821 | 1.94 | 0.534 | 0.524
42 | AATTCAGGGTCATCGTAGGCCAGAGTACGCACAG | 3.87 | 6.21 | 5.46 | 3.82 | 7.13 | 4.78 | 2.24 | 4.01
43 | CCTCGGAGGACAACAGGAGGTCAGAGTTGCCAGA | 3.77 | 3.42 | 3.26 | 0.349 | 2 | 3.08 | 1.6 | 1.5
44 | CAAACTAGGTCACCGGAAGGTCAAAATCCGCATG | 5.17 | 7.81 | 7.09 | 2.39 | 5.88 | 4.39 | 2.94 | 3.11
45 | TCGTATAGGTAAAGGTGAAAGTCGAACGATATGA | 1.77 | 1.52 | 1.35 | 0.714 | 2.12 | 1.24 | -0.212 | 0.0316
46 | ACTAGTTGGTCAGTTGAGGTCACACACAATTCGG | 4.23 | 3.87 | 4.02 | 1.51 | 4.05 | 5.15 | 5.39 | 4.05
47 | ATACAAAGGTGATCGTGAGGTCGTTGATACTAAC | 2.28 | 3.87 | 1.85 | 0.883 | 2.73 | 3.66 | 2.12 | 2.97
48 | CCAGACACGTGAGAAGGTAACTCAGCCTCGATTA | -0.118 | 0.0186 | 0.206 | 0.268 | 0.0109 | -0.00448 | -0.0296 | 0.0283
49 | GGGACTGGGGCATCAGCAGGTTACCATAACTTAA | 1.91 | 1.51 | 1.03 | -0.52 | 0.556 | 1.66 | 1.46 | 0.605
50 | GCTGCTAGGTCAGGTTGGTCAGCTATCGGGTACG | 2.73 | 2.44 | 3.56 | 0.759 | 0.93 | 1.84 | 0.785 | 0.204
51 | CTCGAAAGGTCGTGCACAGGTGAGTATACCAAAC | 3.18 | 5.89 | 4.46 | 2.16 | 5.32 | 3.21 | 0.254 | 1.42
52 | GCTCGGAGGACACGGTCAGAGCTTTGTCCGTAGA | 1.35 | 0.822 | 1.71 | 0.29 | -0.503 | 1.36 | 0.245 | -0.453
